CASP6 VEID inh = blocks human caspase-6 cleavage activity. 350,000 tested, 0.53% active. inhibition, % at 12.5 µM. P55212. purified caspase-6, Z-VEID-R110 cleavage fluorescence;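 active = mean inhibition across replicates at least about 35%, with every replicate also reaching that limit, limit read from the data; inconclusive = only one of the two criteria met; inactive = neither criterion met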
MLL AF4-AF9 inh = blocks AF4 peptide binding to human AF9; AlphaScreen, biotin-AF4 peptide binding to FLAG-AF9; inhibition, % at 10 µM; 350,000 tested, 0.47% active; AID 651704;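 active = every replicate reaching a set inhibition limit, whatever the replicate mean, cut at about 25% in these data; inconclusive = mean inhibition reaches that limit but some replicates miss it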
RAD54 branch = blocks human RAD54 Holliday junction branch migration | Q92698 | FAM/BHQ fluorescence | inhibition, % at 10.4 µM | 360,000 tested, 0.14% active;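 active = mean normalized replicate activity at least 40 and at least half of replicates scoring 40 or more; inconclusive = only one of the two criteria met; inactive = mean below 40 and under half of replicates reaching 40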;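 note: inhibitors cause a drop in the FAM fluorescence signal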
RAD52 anneal inh = blocks human RAD52 DNA annealing. P43351. recombinant RAD52 DNA annealing, FRET fluorescence. inhibition, % at 18.7 µM. 360,000 tested, 0.46% active. AID 651710;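 active = every replicate showing at least 50% inhibition; inconclusive = mean inhibition at least 50% but not in every replicate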
Glyco luc inh = blocks N-linked glycosylation in D54 reporter cells | D54 ERlucT glycosylation luciferase reporter, 24 h; percent of 100 nM tunicamycin response | 360,000 tested, 0.23% active | reporter increase, % at 12.5 µM;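 active = mean luciferase reporter signal, scaled so untreated is 0 and the glycosylation-blocking control 100, at or above a set limit in every replicate; inconclusive = mean reaches the limit but not every replicate does; inactive = mean below the limit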;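 note: luciferase carries N-glycosylation sites so blocking glycosylation raises the light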
Hits are given with their value; . = inactive; ? = inconclusive; / = no result shown; ! = not active in a repeat. Most compounds without a hit are left out; they make up all but 1.2% or so of the library.

SMILES	CASP6 VEID inh	MLL AF4-AF9 inh	RAD54 branch	RAD52 anneal inh	Glyco luc inh
COC1=CC(=O)c2c(ccc3ncnc(N)c23)C1=O	100	.	/	.	.
O=C(Nc1nnc(S(=O)(=O)N2CCOCC2)s1)c1ccc(Cl)cc1	.	.	.	.	.
C=Cc1c(C)c2cc3[nH]c(cc4nc(cc5nc(cc1[nH]2)C(C)=C5CCC(=O)O)C(CCC(=O)O)=C4C)c(C)c3C=C	57	.	.	.	.
COc1ccc(C2C(C#N)=C(N)Oc3cc(O)ccc32)cc1OC (centres undefined)	/	/	.	/	.
C[C@H]1CCCCO[C@H](CN(C)C(=O)Nc2cccc3ccccc23)[C@@H](C)CN([C@@H](C)CO)C(=O)c2cc(NC(=O)Cc3ccccc3)ccc2O1	.	.	.	.	/
O=C(Nc1ccc(Cl)cc1)N1[C@@H]2CNC[C@H]1C2c1ccc(-c2ccccc2)cc1 (some centres undefined)	.	.	/	58!	/
CN1CCN(C2=C(NS(=O)(=O)c3cccs3)C(=O)c3ccccc3C2=O)CC1	47	.	.	.	.
CCCCCC(=O)Nc1cc(S(=O)(=O)O)cc2cc(S(=O)(=O)O)cc(O)c12	98.1	.	/	.	.
C[C@@H]1CN([C@@H](C)CO)C(=O)c2cc(N(C)C)ccc2O[C@@H]1CN(C)S(=O)(=O)c1ccc(Cl)cc1	.	.	.	.	/
COc1ccc(C(=O)N/N=C/c2sc(N3CCOCC3)nc2-c2ccccc2)cc1OC	.	27	.	.	.
Cc1nc(NC2=NCN(CCCN3CCOCC3)CN2)nc2c(C)cccc12	/	/	81.0	/	.
Cc1ccc(S(=O)(=O)Cc2ccc(C(=O)O)o2)cc1	52	.	.	.	.
O=C(N/N=C1\C/C(=N\NC(=O)c2ccncc2)c2ccccc21)c1ccncc1	90	.	.	.	.
O=S(=O)(N[C@@H]1CC[C@@H](CCn2cc(-c3ccccc3F)nn2)O[C@H]1CO)c1ccc(F)cc1	.	.	/	.	/
Cc1ccc([N+](=O)[O-])cc1S(=O)(=O)Nc1ccc(C(=O)N(C)C)cc1	.	.	.	.	.
CCC12CCCN3CCc4c(n(c5ccccc45)C(O)(C(=O)OC)C1)C32 (centres undefined)	59.5	.	.	.	.
Cc1ccnc(Nc2nc(-c3ccc(O)c(O)c3)cs2)c1	.	41	.	.	.
CCc1ccc(C2c3[nH]c4ccccc4c3CCN2C(=O)CN2CCN(CC)CC2)cc1 (centres undefined)	.	30.5	/	.	.
C[C@@H]1CCCCO[C@H](CN(C)C(=O)NC2CCCCC2)[C@H](C)CN([C@H](C)CO)C(=O)c2cc(NC(=O)Nc3ccc(C(F)(F)F)cc3)ccc2O1	.	.	.	.	/
O=C(Nc1cc(F)ccc1F)N1CCCCN2[C@@H](CO)[C@@H](c3ccc(C4=CCCCC4)cc3)[C@@H]2C1	.	.	.	54	/
CC=Cc1ccc2n(c1=O)C[C@@H]1[C@@H](CO)[C@H](C(=O)NCc3ccc4c(c3)OCO4)[C@H]2N1C(=O)COC (mixture of isomers)	.	.	.	.	/
COc1ccc(S(=O)(=O)N(C)C[C@@H]2Oc3ccc(NC(=O)Nc4cccc5ccccc45)cc3CC(=O)N([C@@H](C)CO)C[C@@H]2C)cc1	.	.	/	.	/
Fc1cccc(CN2C[C@@H]3N[C@H](C2)C3c2ccc(-c3ccccc3)cc2)c1 (some centres undefined)	.	.	/	84!	/
COC(=O)c1ccc(N2CCc3ccccc32)c([N+](=O)[O-])c1	.	33	.	.	.
COc1ccc(S(=O)(=O)N(C)C[C@H]2Oc3ccc(NS(C)(=O)=O)cc3CC(=O)N([C@H](C)CO)C[C@@H]2C)cc1	.	.	.	.	/
SMILES	CASP6 VEID inh	MLL AF4-AF9 inh	RAD54 branch	RAD52 anneal inh	Glyco luc inh
CC=Cc1ccc2n(c1=O)C[C@@H]1[C@@H](CO)[C@H](C(=O)NCCC)N(CC3CCCC3)[C@H]21 (mixture of isomers)	.	.	.	.	/
CCN(CC)CCNC(=O)c1[nH]c2ccc(OCc3ccccc3)cc2c1C	.	25.3	/	.	.
O=C(O)CCN1CC2([N+](=O)[O-])C=CC(=O)C([N+](=O)[O-])(C1)C2CC(=O)c1ccccc1 (centres undefined)	43	.	.	.	.
C[C@H](CO)N1C[C@H](C)[C@@H](CN(C)Cc2ccc(-c3ccccc3)cc2)Oc2ccc(NC(=O)CCCN(C)C)cc2C1=O	.	.	.	.	/
CCOC(=O)C1CCN(c2nc(N)c3c(N)nc(SCC(=O)O)cc3c2C#N)CC1	65.1	.	.	.	.
COc1ccccc1/C=C/c1ccc2cccc(O)c2n1	.	27	.	.	.
CC(C)CCNC(=O)CCCOc1cc(=O)n(C)c2ccccc12	.	/	.	.	30.6
C[C@@]12C(=O)Nc3cc(Cl)ccc3C(=O)N1[C@H]1c3cc(Cl)ccc3OC[C@@H]1[C@@H]2c1ccccc1	.	.	.	.	.
Cc1cccc(Nc2nc(-c3ccc(O)c(O)c3)cs2)n1	.	26	.	.	.
Nc1ccc2c(S(=O)(=O)O)cccc2c1S(=O)(=O)O	.	.	.	.	.
OC[C@@H]1[C@@H](c2ccccc2)C2(CN(Cc3cccnc3)C2)N1Cc1ccncc1	.	26	/	.	/
COCC(=O)N(C)C[C@@H]1Oc2ncc(-c3ccc(F)cc3)cc2C(=O)N([C@H](C)CO)C[C@H]1C	.	.	.	.	/
N#C[C@@H]1[C@@H](c2ccccc2-c2cccc(F)c2)[C@H](CO)N1C(=O)C1CCCC1	.	.	/	114	/
O=C(C[C@@H]1CC[C@H](NC(=O)c2ccccc2)[C@H](CO)O1)NCCc1ccncc1	.	.	.	.	/
CN1C(=O)c2cc(NC(=O)Cc3ccccc3)ccc2OC[C@@H]2O[C@@H](CC(=O)NCC3CC3)CC[C@H]21	.	.	.	.	/
Cc1noc(C)c1NC(=O)Nc1ccc2c(c1)C(=O)N(C)[C@@H]1CC[C@@H](CC(=O)NCc3ccc(Cl)cc3)O[C@H]1CO2	.	.	.	.	/
CCNC(=O)[C@H]1[C@H](CO)[C@H]2Cn3c(ccc(-c4ccccc4)c3=O)[C@@H]1N2C(=O)c1ccccn1	.	.	.	.	/
C[C@@H](O)C1NC(=O)[C@H](CCCCN)NC(=O)c2cc([N+](=O)[O-])cc(F)c2NCCCC[C@@H](C(N)=O)NC1=O (some centres undefined)	/	/	54.4	/	.
O=C(c1ccccc1F)N1C[C@@H]2O[C@H](CNS(=O)(=O)c3ccccc3)CC[C@@H]21	.	.	/	59	/
CN1CCN(C(=O)c2ccc3c(c2)N(Cc2cccc(Cl)c2)C(=O)c2ccccc2S3=O)CC1 (centres undefined)	.	.	.	.	.
COc1ccccc1NC(=O)N1CCCCN2[C@H](CO)[C@H](c3ccc(-c4cccc(C)c4)cc3)[C@H]2C1	.	.	.	.	/
C[C@H]1CN([C@@H](C)CO)C(=O)c2cc(NS(=O)(=O)c3ccc(Cl)cc3)ccc2O[C@@H]1CN(C)CC1CC1	.	.	.	.	/
COc1ccc(C#Cc2ccc3c(c2)[C@H]2[C@H](CCN2C(=O)c2ccncc2)[C@H](CO)N3)cc1	/	/	.	/	/
COc1ccc2c3c([nH]c2c1)[C@H](CO)NCC31CCN(Cc2ccccc2)CC1	/	.	/	/	/
